Hit rate of the full screen: of about 50,000 compounds, about 800 (1.6%) showed an effect of 50% or more. This is one part of a sample in which strong results are shown more often than they occur.

This assay deals with Bcl-2-like protein 10 (Homo sapiens) (UniProt Q9HD36). Briefly: TR3 peptide-Bcl-B binding displacers, biochemical primary FP assay, phenotype converters (AID 1240).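 Note: 0% = Bcl-B with tracer peptide and DMSO and 100% = tracer peptide lacking Bcl-B.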 The following applies: GST-Bcl-B / FITC-TR3 peptide fluorescence polarization; stronger effect = higher value; compound at 3.75 mg/L.
Sequence of Bcl-2-like protein 10 (Homo sapiens) (Q9HD36 whole entry, looked up): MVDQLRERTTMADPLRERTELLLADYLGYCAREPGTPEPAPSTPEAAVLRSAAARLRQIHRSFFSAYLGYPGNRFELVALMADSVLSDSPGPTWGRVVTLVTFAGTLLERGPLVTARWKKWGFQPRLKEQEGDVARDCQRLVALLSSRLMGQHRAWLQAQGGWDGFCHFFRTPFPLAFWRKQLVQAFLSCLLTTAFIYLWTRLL
Turning to `COc1ccc(Br)cc1/C=C/C(=O)Nc1ccc(-c2nc3ncccc3o2)cc1`, the displacement is -4.5%. To `CCOC(=O)C1=C(C)N=c2s/c(=C\c3cn(C)c4ccccc34)c(=O)n2C1c1cccs1` (configuration not stated) belongs 11.5%. Consider `Cn1nnnc1SCC(=O)Nc1ccccc1`, for which the displacement was found to be 4.1%. Then `O=c1oc2cc(OCc3c(F)c(F)c(F)c(F)c3F)ccc2cc1-c1ccc2ccccc2n1`, with -49.7%; and `CCOC(=O)c1c(-c2ccccc2)oc2ccc(OC(=O)C(C)(C)C)cc12`, with 10.8%.

Take `Cc1ccc(-c2nc3cc(Cl)ccc3o2)cc1NC(=O)/C=C/c1cccc([N+](=O)[O-])c1`: the displacement is -18.8%. To `COc1cc(/C=C/c2[nH]c(=O)[nH]c(=O)c2[N+](=O)[O-])cc(Br)c1OCc1ccccc1` belongs 15.6%; to `O=C1/C(=C\c2ccc3c(c2)OCO3)SC(=S)N1CCc1ccccc1`, -2.3%; to `CC1(C)NN(c2ccccc2)C(=S)N1c1ccccc1`, 9.6%.

For `Cc1ccc2nc(SCc3ccc([N+](=O)[O-])cc3)nc(C)c2c1`, the displacement was -7.5%. Take `CCSc1nnc2n(-c3ccc(OC)cc3)c(=O)c3c4c(sc3n12)CCCC4`: the displacement is 119%. `Cc1ccc(/C=C(\C#N)c2nc(-c3ccc([N+](=O)[O-])cc3)cs2)o1`: the displacement is 3.5%.

`Cc1cc(/C=N/O)c(C)n1-c1ccc(F)cc1`: the displacement was 12.6%. To `Cc1ccc(N2C(=O)NC(=O)/C(=C\c3ccc(-c4ccc([N+](=O)[O-])cc4Cl)o3)C2=O)cc1` belongs 87.2%; to `Cc1ccccc1C(=O)O/N=C(\N)c1cccc([N+](=O)[O-])c1`, -7.1%; to `COc1ccc(N=Cc2c(O)n(-c3ccccc3OC)c(=O)[nH]c2=O)cc1`, 9.4%. Turning to `O=C1NC(=S)N/C1=C/c1ccc(Oc2ccc(C(F)(F)F)cc2[N+](=O)[O-])c(Cl)c1`, the displacement came to 88.3%. To `CCOc1ccc2nc(NC(=O)c3ccccc3O)sc2c1` belongs -1%; to `COc1ccc(N2C(=O)NC(=O)/C(=C/c3cn(CCOc4ccccc4OC)c4ccccc34)C2=O)cc1`, 87.6%; to `Cc1nc(C)c(/C(O)=C/c2nc3ccccc3oc2=O)s1`, -1.1%. With `O=C(Nc1nc(-c2ccc([N+](=O)[O-])cc2)cs1)c1ccc(Cl)cc1`, the displacement was 8.7%. In the case of `CC(=O)Oc1ccc(N2C(=O)C3C4C=CC(C4=C(C)C)C3C2=O)cc1` (configuration not stated), the displacement was -3.2%. For `Cn1c(=O)cc2c3c(c(N4CCCC4)ccc31)C(=O)c1ccccc1-2`, the displacement is 38.2%. To `Cc1cccc(N2C(=O)S/C(=C/c3cccc([N+](=O)[O-])c3)C2=O)c1` belongs 14.3%. Then `COc1ccc(C2=C/C(=C\c3cccc(OC(C)=O)c3)C(=O)O2)cc1`, with 25.4%; and `O=C(COc1ccc(Cl)cc1Br)Nc1ccc2c(c1)OCCO2`, with 1.8%; and `CCOC(=O)C1=C(O)/C(=C/c2cccc(O)c2)SC1=Nc1ccc([N+](=O)[O-])cc1`, with -1.1%. To `Cc1cc(C)c2c(N)c(C(=O)c3ccc(Br)cc3)sc2n1` belongs -7.3%; to `CCN1C(=O)N(CC)C2C1N(COC(C)=O)C(=O)N2COC(C)=O` (configuration not stated), 1.5%. As to `N#C/C(=C\c1ccc(O)cc1)c1nc(-c2ccc(-c3ccccc3)cc2)cs1`, the displacement was 21.6%. Then `O=C(c1ccc([N+](=O)[O-])cc1)N1CCN(CC2CC3C=CC2C3)CC1` (configuration not stated), with -6.8%. In the case of `COC(=O)c1cc(NC(=O)COc2ccccc2[N+](=O)[O-])cc(C(=O)OC)c1`, the displacement was 13%. To `COc1ccc(N(CC(=O)Nc2ccccc2C)S(C)(=O)=O)cc1Cl` belongs -10.4%; to `O=C1NC(=S)N(c2ccc(Br)cc2)C(=O)/C1=C\c1ccc(-c2ccc([N+](=O)[O-])cc2)o1`, 16.2%.

As to `COc1ccc(CCN2C(=O)/C(=C\c3ccc(C(C)C)cc3)SC2=S)cc1OC`, the displacement was -0.4%. In the case of `N#C/C(=C\c1cccs1)c1nc(-c2ccc(Cl)cc2Cl)cs1`, the displacement was determined as 129%.

For `CC(C)CN1C(=O)c2ccc(C(=O)Nc3c[nH]c(=O)[nH]c3=O)cc2C1=O`, the displacement turned out to be 7.8%.

As for `Cc1cc(/C=C2\C(=O)NC(=S)N(c3cccc(Cl)c3Cl)C2=O)c(C)n1C`, the displacement was 0.8%. Take `O=C(Cc1cccs1)NCC1CCCO1` (configuration not stated): the displacement was 14.5%. To `COc1ccc(OC)c(N(CC(=O)N/N=C/c2ccc(OC3CSC3)cc2)S(=O)(=O)c2ccccc2)c1` belongs 7.5%; to `O=C1CCCCC1Oc1ccc2c(-c3ccccc3)cc(=O)oc2c1` (configuration not stated), -9.6%. For `Cc1cccn2c(=O)c(/C=N/NC(=O)c3ccccc3O)c(N3CCCCC3)nc12`, the displacement is 130%. Then `Cc1cc(C)c2oc(-c3ccc(NC(=O)c4cccc([N+](=O)[O-])c4C)cc3)nc2c1`, with -3.8%; and `Oc1ccccc1N=Cc1c(O)c(I)cc2oc3c(c12)CCCC3`, with 130%; and `CCOC(=O)c1ccc(-c2ccc(/C=C3/C(=O)NC(=O)N(c4ccccc4)C3=O)o2)cc1`, with 88.5%. In the case of `CN1C(=O)NC(=O)/C(=C/c2ccc(-c3ccc(F)cc3)o2)C1=O`, the displacement turned out to be 123%. On to `O=C1NC(=O)N(c2ccccc2)C(=O)/C1=C\c1ccc(OCc2ccccc2F)cc1`, for which the displacement is 12.9%. As to `Cc1c(N2C(=O)/C(=C/c3cccs3)SC2=S)c(=O)n(-c2ccccc2)n1C`, the displacement was 8.6%.

As to `Cc1cc(NC(=O)c2cccc(F)c2)ccc1NC(=O)c1ccccc1`, the displacement worked out at -3.3%. Then `COc1ccccc1CNC(=O)C/C(C)=N/NC(=O)C(=O)NC(C)C`, with -14.6%; and `O=C(NCCCc1ccccc1)c1ccccc1`, with -1.3%. To `Cc1c(Cl)cccc1N=Cc1ccc[nH]1` belongs 11.3%; to `COC(=O)C1C(=O)N(C)C(c2ccccc2)C1C(=O)OC` (configuration not stated), 8.4%.

For `Cc1onc(-c2c(Cl)cccc2Cl)c1C(=O)Nc1ccc(N(C)C)cc1`, the displacement is 12.1%. With `CC(C)(C)CC(C)(C)NC(=O)c1ccc2nccnc2c1`, the displacement was 14.3%. As to `O=C(NCc1cccs1)c1cc2n(n1)C(C(F)(F)F)CC(c1cccs1)N2` (configuration not stated), the displacement came out at 0%. To `Cc1cc(/C=C2\C(=O)NC(=O)N(c3cccc(F)c3)C2=O)c(C)n1C` belongs 18.4%; to `CCOC(=O)C(=CNc1ccccc1C(C)C)C(=O)OCC`, -7.2%. To `O=C1c2ccc(Oc3ccc([N+](=O)[O-])cc3)cc2C(=O)N1c1cccc(-c2nc3ccccc3o2)c1` belongs -3.8%; to `Cc1noc2c1/C(=N\O)CC(c1ccccc1)C2` (configuration not stated), 2.6%.

Regarding `N#C/C(=C(/O)CO/N=C/c1ccccc1Cl)c1nc2ccccc2[nH]1`, the displacement worked out at 53.6%. To `Cc1occc1C(=O)N/N=C/c1ccc(O)cc1O` belongs 78.5%. Then `CN1C(=O)/C(=C\c2ccccc2OCCOc2ccc(Br)cc2)SC1=S`, with 2.3%; and `COc1ccccc1/C=C1/SC(=S)N(Cc2ccccc2)C1=O`, with 16.7%; and `COc1cc(/C=C2\SC(=S)N(c3ccc(F)cc3)C2=O)cc(OC)c1OC`, with 3.3%. On to `C=CCOc1ccc(/C=C/C(=O)c2ccc(Cl)cc2)cc1`, for which the displacement is -2.1%. To `COC(=O)c1c(NC(=O)/C=C/c2ccco2)sc(C)c1C` belongs -12.6%; to `O=C1C2C(c3ccccc3)C=CC(c3ccccc3)C2C(=O)N1Cc1ccc(F)cc1` (configuration not stated), -7.7%; to `Cc1ccc([N+](=O)[O-])cc1-c1ccc(/C=C(\C#N)c2nc3ccccc3[nH]2)o1`, -0.7%. To `NNC(=O)COc1ccccc1OCCOCCOc1ccccc1OCC(=O)NN` belongs -10.4%; to `C=CCN1C(=O)/C(=C\c2ccc(-c3ccc(C(=O)OCC)cc3)o2)SC1=S`, 90.3%; to `Cc1nc2cc(N=Cc3ccccc3O)ccc2n1C`, 12.7%.

The record behind these values is PubChem BioAssay AID1240 (Sanford-Burnham Center for Chemical Genomics, 2008).
